Assay outcomes from PubChem BioAssay.
DT40 TDP1 CPT: growth inhibition of DT40 Tdp1-/-;hTDP1 cells with camptothecin (screen for TDP1 inhibitors). hit rate 12% among 420,000. Potency, µM (doses to about 46.2 µM), actives largely listed as inhibitors. chicken DT40 Tdp1-/-;hTDP1 cells + 20 nM CPT, ATP luminescence, 48 h; note: nearly all actives have a fitted effect of over 55% in size
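Chicken DT40 Tdp1-/- cells complemented with human TDP1, 400 cells/well, exposed to compounds plus 20 nM camptothecin for at least 48 h at 37 C; viability read as ATP content by CellTiter-Glo luminescence.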
HT1080 IDH1KD tx: toxicity to HT-1080 IDH1 knockdown cells (counter line) | hit rate 2% among 360,000 | HT-1080 IDH1 knockdown viability, ATP luminescence, 48 h | Potency, µM (top dose mostly 46.1 µM), actives largely listed as cytotoxic
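% activity derives from luminescence (CellTiter-Glo), normalised to DMSO and no-cell wells. HT-1080-IDH1KD cells, 750/well, had 48 h compound exposure at 37 °C.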
DT40 TDP1 no CPT: qHTS for Inhibitors of human tyrosyl-DNA phosphodiesterase 1 (TDP1): qHTS in cells in absence of CPT. DT40 Tdp1-/- hTDP1 cells, no CPT, ATP luminescence, 48 h. AID 686978, 2013. hit rate 15% among 420,000. Potency, µM (highest dose often 46.2 µM), most hits filed as inhibitors; note: nearly all actives have a fitted effect of over 55% in size
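Chicken DT40 Tdp1-/- cells stably complemented with human TDP1 were seeded at 400 cells/well with DMSO in place of 20 nM camptothecin. After compound pinning, cells grew at least 48 hr at 37 °C; viability read by CellTiter-Glo luminescence.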
IL1B secr inh: inhibitors of inflammasome signaling (IL-1 beta secretion); THP-1 LPS/ATP IL-1B secretion, AlphaLISA, 16 h; active compounds read low; activity change, % at 57.5 µM; hit rate 4.7% among 360,000; in the data active = activity change below about -50%; inconclusive = mostly about -30% to -49%
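THP-1 cells pretreated 1 hr with compounds (up to 57.5 uM final), then stimulated with LPS (250 ng/mL final) plus ATP (1.25 mM final); secreted IL-1B measured by AlphaLISA after 16 hr, decreased signal indicating inhibition.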
HT1080-NT tox: kills 2HG-producing HT-1080-NT fibrosarcoma cells; Potency, µM (highest dose often 46.1 µM), hits mostly cytotoxic; HT-1080-NT fibrosarcoma viability, CellTiter-Glo ATP luminescence, 48 h; AID 686970; hit rate 1.6% among 360,000;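 note: NT is the 2HG producing partner of a matched IDH1 knockdown line; nearly all actives have a fitted effect of over 55% in size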
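750 cells/well, RPMI + 5% FBS; 2 h settle, compound pin-transfer, 48 h at 37 degrees C. CellTiter-Glo 10 min RT, luminescence. Normalized to DMSO and media-only wells.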
A number is an active result; i = inactive; ? = inconclusive; nt = not tested or not shown. In the library only some 19% were active in any assay of this set; here they are far more common. Unless noted, calls come from the whole dose curve; as a rule, active = well fitted curve in the direction sought with a large enough effect; inconclusive = small, poorly fitted or top-dose-only effect, or another doubt; inactive = no such curve, though single readings can be large; an effect the other way counts as inactive or inconclusive.

SMILES | DT40 TDP1 CPT | HT1080 IDH1KD tx | DT40 TDP1 no CPT | IL1B secr inh | HT1080-NT tox
Cc1ccccc1NC(=O)c1c(NC(=O)c2cccs2)sc2c1CCC(C)C2 (centres undefined) | i | nt | ? | nt | nt
N#Cc1cc(C(=O)c2cc(F)ccc2O)cn(Cc2ccccc2)c1=O | i | i | ? | i | i
CCOc1cc(CNC(=O)C2COc3ccccc3C2)cc(OCC)c1OCC (centres undefined) | 15µM | nt | ? | nt | nt
OC1CCCN(CC(O)c2ccccc2)C1 (centres undefined) | i | i | i | i | i
Cc1ccc(S(=O)(=O)N2CCN(C(=O)CN3C(=O)c4ccc([N+](=O)[O-])cc4C3=O)CC2)cc1C | i | i | i | i | i
O=C(NCCc1ccccc1)c1nnc(CS(=O)(=O)c2ccccc2)o1 | i | i | ? | i | i
CCOC(=O)c1c(CN2CCOCC2)n(C)c2cc(Br)c(O)c(CN(C)C)c12 | ? | i | ? | ? | i
COc1cc(NC(=O)Cn2nc(C(F)(F)F)c3c2CCC3)cc(OC)c1OC | ? | nt | 9.2µM | nt | nt
CC(=O)Nc1ccc(C(=O)N2CCCCC2c2cc(C(=O)Nc3ccccc3)no2)cc1 (centres undefined) | i | i | i | i | i
COc1cc(-c2nc3c(c(C)nn3-c3ccccc3)c3cc(OC)c(OC)cc23)ccc1O | ? | i | 21µM | ? | i
Cc1ccccc1-c1nn(-c2ccc(F)cc2F)cc1CNCCCN(C)C | ? | ? | 7.3µM | -62 | ?
O=C(C[C@@H]1C/C=C\C[C@@H](Cc2ccc(F)cc2)C(=O)OC[C@H]2CCCN2C1=O)N[C@H](CO)Cc1ccccc1 | ? | i | 21µM | i | i
O=C(Nc1nc(-c2cccs2)cs1)c1ccc(Cl)cc1 | 25.9µM | ? | 14.6µM | i | ?
C(=C\c1nc2ccccc2s1)/c1ccc2c(c1)OCO2 | ? | nt | 11µM | nt | nt
Cc1[nH]c(=O)[nH]c(=O)c1/C=N/NC(=O)[C@H](C)N | i | i | ? | i | i
CCCn1c(=S)[nH]c2cc(C(=O)N3CCCC(C(=O)OCC)C3)ccc2c1=O (centres undefined) | 15µM | ? | 21µM | i | ?
COc1ccc2c(c1)CCN=C2Cc1ccc(OC)c(OC)c1 | ? | ? | 16.4µM | ? | i
COc1ccc(OC)c(NC(=O)c2cc3oc4ccccc4c3cc2O)c1 | ? | ? | 16µM | i | ?
Cc1ccccc1CN1Cc2cccc3c2[C@H](C=CC3)CC1=O | 11µM | nt | 10µM | nt | nt
CCCNC(=O)CCNS(=O)(=O)c1ccc2c(c1)c(=O)n(C)c(=O)n2C | i | nt | i | nt | nt
CCCOc1cccc(-c2cc(C(=O)N/N=C/c3ccccn3)c3ccccc3n2)c1 | 12µM | ? | 9.2µM | -98 | i
CCCN(C(=O)COC(=O)CCOc1ccc(C)cc1)c1c(N)n(Cc2ccccc2)c(=O)[nH]c1=O | ? | ? | ? | i | ?
C=C(c1ccccc1Cl)[n+]1ccccc1 | 12µM | i | 7.3µM | i | i
COc1ccc(-c2c(-c3cc(OC)cc(OC)c3)n(C)c3ccc(-c4ccc(S(N)(=O)=O)cc4)cc23)cc1 | 10.3µM | i | 4.11µM | -53.9 | i
O=C(O)CSCC(=O)NCc1ccccc1 | i | i | i | i | i
CN(c1ccccc1)S(=O)(=O)c1cccc(C(=O)OCC(=O)Nc2ccc3[nH]c(=O)[nH]c3c2)c1 | i | i | i | i | i
